Only some compounds are listed: those with a hit (about 2.4% of all), similar ones and a draw of the others.
POLB inh – inhibitors of human DNA polymerase beta; Pol beta primer extension/strand displacement, fluorescence kinetic; P06746; Potency, µM (doses to about 114 µM), actives largely listed as inhibitors; actives 1.3% (n = 340,000)
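Values derive from four-parameter Hill fits of normalized kinetic data: reads at 0 and 10 min following addition of 50 nM substrate to 10 nM Pol beta preincubated 15 min with compound.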
Pol iota inh – inhibitors of human DNA polymerase iota | Q9UNA4 | Pol iota fluorescent replication assay, 10 min | Potency, µM (top dose mostly 115 µM), usual class: inhibitors | actives 1% (n = 390,000) | AID 588590
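Fluorescent replication assay read twice, at 0 min and 10 min after adding 50 nM (final) substrate. Enzyme (10 nM) and compounds were first incubated 15 min at room temperature; enzyme-free buffer wells were negative controls.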
POLH inh – blocks human DNA polymerase eta activity | recombinant Pol eta, fluorescent DNA replication assay | Potency, µM (series often up to 114 µM), most hits filed as inhibitors | actives 1.2% (n = 390,000) | AID 588591
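Pol eta at 10 nM preincubated with compounds 15 min at room temperature; reaction started with fluorescent substrate (50 nM final) and read kinetically at 0 and 10 min.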
FEN1 inh – inhibitors of human flap endonuclease 1 | actives 0.35% (n = 390,000) | Recombinant FEN1 flap cleavage, fluorescence, 15 min | AID 588795 | Potency, µM (highest dose often 114 µM), most hits filed as inhibitors; also: nearly all actives have a fitted effect of over 65% in size
Target sequence (P39748 whole entry, looked up): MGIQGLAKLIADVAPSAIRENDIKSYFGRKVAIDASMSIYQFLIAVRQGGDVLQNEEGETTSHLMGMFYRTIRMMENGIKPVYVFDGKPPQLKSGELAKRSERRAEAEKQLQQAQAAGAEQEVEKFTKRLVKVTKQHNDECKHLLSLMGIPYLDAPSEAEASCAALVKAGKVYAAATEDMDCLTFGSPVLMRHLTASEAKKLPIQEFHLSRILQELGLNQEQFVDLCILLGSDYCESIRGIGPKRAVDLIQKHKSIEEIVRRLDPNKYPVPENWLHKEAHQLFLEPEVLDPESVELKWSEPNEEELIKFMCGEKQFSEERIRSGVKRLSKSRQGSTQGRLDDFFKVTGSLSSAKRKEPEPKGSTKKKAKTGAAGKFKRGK
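Reaction started by adding substrate (50 nM final) to 10 nM enzyme after 15 min room-temperature compound preincubation. Reads at 0 and 15 min, with data normalized and fitted to a four-parameter Hill equation.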
WRN helicase inh – blocks human WRN helicase | WRN helicase unwinding, fluorescent forked duplex, kinetic | Potency, µM (series often up to 114 µM), most hits filed as inhibitors | actives 0.46% (n = 360,000); also: nearly all actives have a fitted effect of over 55% in size
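Enzyme (20 nM final) and test compound sit together 15 min at room temperature before substrate addition. Substrate is a single-forked duplex oligonucleotide (100 nM) labelled with fluorophore and quencher, with 2 mM ATP; helicase unwinding raises red fluorescence, read kinetically.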
Pol kappa inh – DNA polymerase kappa (human) inhibition; purified Pol kappa, fluorescent DNA synthesis assay, 10 min; Potency, µM (series often up to 107 µM), usual class: inhibitors; actives 0.53% (n = 400,000); AID 588579
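First, compounds were pin-transferred onto 10 nM Pol kappa. After 15 min at room temperature, substrate was added to 50 nM final. Fluorescence was then measured kinetically at 0 and 10 min.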
Hits are given with their value; - = inactive; ? = inconclusive; . = not tested or not shown; ! = not active in a repeat; [ ] = another dose, or the depositor's remark. Calls follow the shape of the dose curve; as a rule, active = well fitted curve in the direction sought with a large enough effect; inconclusive = small, poorly fitted or top-dose-only effect, or another doubt; inactive = no such curve, though single readings can be large; an effect the other way counts as inactive or inconclusive.

SMILES | POLB inh | Pol iota inh | POLH inh | FEN1 inh | WRN helicase inh | Pol kappa inh
Cc1cc(Oc2ccc(Cl)cc2Cl)nc(C#N)n1 | . | - | . | - | . | -
CCCCCCC[n+]1ccc(C)c2ccccc21 | . | - | . | - | . | -
CCOC(=O)CNC(=O)c1cc2c(=O)n3cccc(C)c3nc2n1C | 71µM | - | - | - | . | -
COc1ccc2[nH]c(C(=O)N/N=C/c3ccccc3OC)cc2c1 | - | - | ? | - | - | -
C/C(=N\NC(=O)c1cccc([N+](=O)[O-])c1)c1ccco1 | - | ? | - | - | - | -
C=CCNC(=O)[C@@H]1CSC2c3ccc(OC)c(OC)c3C(=O)N21 (stereo not given in full) | - | 39.8µM | ? | - | - | -
CN1CCc2c(sc(NC(=O)c3ccco3)c2C(N)=O)C1 | - | - | - | - | - | -
O=C(COc1ccc(F)cc1)Nc1ccccc1C(=O)OCc1cc(=O)n2ccsc2n1 | ? | ? | - | - | . | -
COc1cccc(N2CC34C=CC(O3)C(C(=O)O)C4C2=O)c1 (stereo not given) | ? | ? | 14µM | - | - | ?
CCc1cccc(NC(=O)C2CCN(C(=O)c3cnn(-c4ccccc4)c3-n3cccc3)CC2)c1 | - | - | - | - | . | -
CC(=O)Nc1cc(OC(C)=O)c2nonc2c1OC(C)=O | - | 0.79µM | 50µM | - | - | -
O=C(CCCN1C(=O)/C(=C/c2ccc3c(c2)OCO3)SC1=S)Nc1ccc(C(=O)O)cc1 | - | - | 89µM | - | - | -
COc1ccc2nc(NNC(=O)c3cc(=O)c4ccccc4o3)sc2c1 | ? | - | 79µM | - | - | -
O=C(Nc1ccc2oc(-c3ccccc3F)nc2c1)c1ccc([N+](=O)[O-])o1 | 11µM | ? | - | - | - | -
CC(C)N1C(=O)S/C(=C/c2ccc(Sc3nc4ccccc4[nH]3)o2)C1=O | - | - | - | - | - | -
NC(=O)CC(NC(=O)c1ccccc1)c1ccc(NCCCN2CCCC2=O)c([N+](=O)[O-])c1 (stereo not given) | 79µM | ? | - | - | - | -
CC(C)[C@H](NS(=O)(=O)c1cccc(Cl)c1)C(=O)OCC(=O)NC(=O)CN1CCCC1=O | . | 50µM | 22µM | - | - | ?
COc1ccc(-c2nc3c(c(SCC(=O)Nc4cccc(O)c4)n2)Cc2c(CO)cnc(C)c2O3)cc1 | 1.6µM! | 6.3µM | 20µM | ? | -[11.6 µM] | 79µM!
CO[C@H]1/C=C\O[C@@]2(C)Oc3c(C)c(O)c4c(O)c(c(C=NN5CCN(C6CCCC6)CC5)c(O)c4c3C2=O)NC(=O)C(C)=CC=C[C@H](C)[C@H](O)[C@@H](C)[C@@H](O)[C@@H](C)[C@H](OC(C)=O)[C@H]1C | . | - | . | ? | . | -
CCOc1cc([N+](=O)[O-])cc(/C=C2/NC(=O)N(Cc3ccccc3F)C2=O)c1O | ? | ? | 50µM | - | -[11.6 µM] | ?
COc1ccc(NC(=O)Cn2nnc3sc4c(c3c2=O)CCCC4)cc1 | - | - | - | - | . | -
COC(=O)N/N=C/c1ccc(OC(=O)/C=C/c2ccco2)cc1 | 11.2µM | 35.5µM | ? | - | ? | ?
O=C(Nc1nnc(S(=O)(=O)N2CCCc3ccccc32)s1)c1ccccc1 | ? | - | ? | - | . | -
C(=C\c1ccco1)/C=N/n1cnnc1 | - | 39.8µM | - | - | - | ?
O=C(O)c1ccc(CN2C(=O)CSC2=S)cc1 | ? | ? | - | ? | - | 50.1µM
SMILES | POLB inh | Pol iota inh | POLH inh | FEN1 inh | WRN helicase inh | Pol kappa inh
Cc1cc2ccccn2c1C(=O)c1nc(NCc2ccccc2)ncc1Cl | - | 79µM! | - | - | - | -
Cc1ccc(N2CC(C(=O)Nc3ccccn3)CC2=O)cc1 (stereo not given) | - | - | - | - | - | -
CC(C)(C)c1ccc(OCc2cc(=O)n3c4c(sc3n2)CCCC4)cc1 | - | - | - | - | . | -
Cc1ccc(CNC(=O)/C=C/c2ccc(Br)o2)cc1 | - | - | - | - | - | -
CCCN1C(C(=O)c2ccccc2)=C(OC(=O)c2ccc(C)cc2)c2ccccc2S1(=O)=O | - | - | - | - | . | -
COc1ccc(-c2ccc(Nc3ccc(C(=O)N4CCOCC4)cc3)nn2)cc1OC | 28.2µM | ? | - | - | - | -
COc1cc(NC(=O)c2cc3cc4ccc(OC)c(Cl)c4nc3s2)cc(OC)c1 | - | - | - | - | . | -
CN(C)c1ccc(/C=C/c2cc[n+](C)c3ccc4ccccc4c23)cc1 | . | - | . | ? | . | -
COc1ccc(CCn2c(-n3nc(C)cc3C)nc3c2c(=O)[nH]c(=O)n3C)cc1 | . | - | - | - | 79µM | -
O=C(c1cc2ccccc2[nH]1)c1cc2cc(O)ccc2[nH]1 | . | - | . | - | . | -
O=C1c2ccccc2-c2onc3c(N4CCN(CCO)CC4)cc(N4CCN(C(=O)c5ccco5)CC4)c1c23 | - | ? | ? | 45µM | - | -
Cc1cccc(N(C)S(=O)(=O)c2nnc(NC(=O)C(C)Oc3ccccc3)s2)c1 (stereo not given) | - | - | - | - | . | -
Cc1c2cc[n+](CCN3CCCCC3)cc2c(C)c2c1[nH]c1ccc(O)cc12 | . | 25µM | 2.8µM | 13µM | 28µM | 35µM
Clc1ccc(-c2nnc(-c3ccc(Br)cc3)c(N3CCSCC3)n2)cc1 | - | - | - | - | - | -
COc1ccc2c(c1)Cc1sc(NC(=O)c3ccccc3)nc1-2 | - | 15.8µM | - | - | - | -
COc1cc(/C=C2/C(=N)N3C(=NC2=O)SN=C3S(=O)(=O)C(C)C)ccc1OC(=O)c1ccco1 | - | ? | 79µM | - | - | -
Cc1ccc(C(=O)Nc2c(C(=O)Nc3ccc(C)c(C)c3)sc3nc(C)cc(C)c23)cc1 | - | - | - | - | . | -
COc1c(C)cccc1C(=O)Nc1ccc(Cl)c(-c2nc3cc(C)ccc3o2)c1 | - | - | - | - | . | -
CN(C)c1ccc(/C=C2\C=Cc3ccccc32)cc1N | . | - | . | - | . | -
C/C=C/c1ccc(OCc2cc(=O)n3cc(C)ccc3n2)c(OC)c1 | 35µM | ? | - | - | - | -
COc1ccc([N+](=O)[O-])cc1NC(=O)CCS(=O)(=O)c1ccc(Br)cc1 | 15.8µM | - | 50.1µM | - | -[11.6 µM] | ?
CN(C(=S)NC(=O)c1ccc(Cl)cc1)C1CCCCC1 | 11.2µM | ? | ? | - | - | -
O=c1cc(-c2ccncc2)oc2c1ccc1ccccc12 | ? | - | - | ? | -[11.6 µM] | -
CCOC(=O)c1c(NC(C)=O)c2c3c(sc2n1Cc1nc(-c2ccc(Cl)cc2)oc1C)CCCC3 | - | - | . | - | . | -
CC(/C=N/NC(=O)c1ccc2nc(C)[nH]c2c1)=C\c1ccccc1 | 28µM | - | ? | - | - | -
Cc1cc(C)c(O)c(-c2cc(C(=O)Nc3cccnc3)[nH]n2)c1 | 56.2µM | ? | - | - | - | -
COc1ccc(NC(=S)Nc2ccc3nsnc3c2)cc1 | - | 3.5µM | 7.1µM | ? | ? | -
CCN(CCCCO)c1nc(C)nc2c1c(C)c(C)n2-c1c(C)cc(C)cc1C | . | . | . | . | . | -

Screening results as filed in PubChem BioAssay.
